Data on 17 compounds can be found in PubChem BioAssay.

Molecules are shown by their SMILES.

For test [1], the system named is Human papillomavirus type 1a protein E7 (residues 44-93). In words: small molecules binding HPV E7 44-93 – biochemical, small-molecule microarray, residues 44-93, 635 nm fluorescence, primary screen (AID 1108).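 Note: E7 fragment applied at 1 µg/mL in TBST for 1 h at 4 C; score combines spot fluorescence with its signal to noise ratio.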 Conditions: fluorescence 635 nm, higher = more signal.
The nature of test [2]: hepatitis C replication reporter changes, two-sided – Huh7 cells, luciferase reporter, HCV replication inhibitor project, primary screen (AID 1109).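 Note: huh7 hepatoma cells harbouring a luciferase neomycin HCV replicon reporter; luciferase luminescence as measure of HCV replicon replication; test concentration not given here.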 Conditions: Huh7 HCV replicon luciferase reporter, 48 h; higher = more signal. A general note: In a reporter assay the amount or activity of a reporter protein is the signal.
Test [3] addresses Left-right determination factor 2 (Homo sapiens) (UniProt O00292). In words: small molecules binding LEFTY2 protein – biochemical, small-molecule microarray, 635 nm fluorescence scan, primary screen (AID 1110). Conditions: higher = more signal.
Test [4] has as its target Calmodulin-1 (Homo sapiens) (UniProt P0DP23). Briefly: small molecules binding calmodulin-1 with EGTA – biochemical, small-molecule microarray, Cy5-labelled CALM1, profiling panel (AID 1111).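 Note: labelled calmodulin applied in Tris saline Tween buffer holding calcium plus EGTA and DTT.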 Particulars: Cy5-CALM1 binding fluorescence, higher = more signal.
The target is the same in test [5]. In words: small molecules binding Ca-loaded calmodulin-1 – biochemical, small-molecule microarray, Cy5-labelled CALM1, plus calcium, artefact control for SMM control-protein annotation, profiling panel (AID 1112).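 Note: score merges spot fluorescence with signal to noise from triplicate slides.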 Particulars: Cy5-CALM1 binding fluorescence, higher = more signal.
The nature of test [6]: probe aWnt5a binding to arrayed compounds – biochemical, biotinylated probe, 635/667 nm fluorescence, primary screen (AID 1113).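 Note: score merges 667 nm fluorescence intensity with signal-to-noise per printed feature.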 Particulars: small-molecule microarray, higher = more signal.
Test [7] can be described thus: probe aShh binding to arrayed compounds – biochemical, biotinylated probe, 635/667 nm fluorescence, primary screen (AID 1114).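 Note: probe is biotin-labelled aShh protein from a stem cell growth factor screen; measures binding of labelled protein to compounds printed on the slide; score merges feature fluorescence at 667 nm with signal-to-noise.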 Conditions: small-molecule microarray, higher = more signal.
Test [8] in a line: probe aNog binding to arrayed compounds – biochemical, biotinylated probe, 635/667 nm fluorescence, primary screen (AID 1115).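 Note: probe is biotinylated aNog protein used at 0.15 µg/mL for 1 h at 4 C; z-score combines 667 nm fluorescence of each spot with its signal to noise.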 Particulars: small-molecule microarray, higher = more signal.
The target in test [9] is Torsin-1A-interacting protein 1 (Homo sapiens) (UniProt Q5JTV8). In words: compound microarray binding of lysate hLAP1 – cell lysate, small-molecule microarray, COS7 lysate, 635/667 nm fluorescence, primary screen (AID 1116). Conditions: 635 nm fluorescence, higher = more signal.
For test [10], the target named is Alpha-bungarotoxin (Bungarus multicinctus) (UniProt P60615). Briefly: compounds binding labelled alpha-BTX control protein – biochemical, small-molecule microarray, Alexa647 label, 635/667 nm fluorescence, artefact control for SMM control protein annotation, profiling panel (AID 1117). Particulars: alpha-BTX-A647 binding fluorescence, higher = more signal.
Chain of Alpha-bungarotoxin (Bungarus multicinctus) (P60615 whole entry, looked up): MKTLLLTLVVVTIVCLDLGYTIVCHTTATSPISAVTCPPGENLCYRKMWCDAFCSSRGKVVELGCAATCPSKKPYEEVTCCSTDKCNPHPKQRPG

Chain of Torsin-1A-interacting protein 1 (Homo sapiens) (Q5JTV8 whole entry, looked up): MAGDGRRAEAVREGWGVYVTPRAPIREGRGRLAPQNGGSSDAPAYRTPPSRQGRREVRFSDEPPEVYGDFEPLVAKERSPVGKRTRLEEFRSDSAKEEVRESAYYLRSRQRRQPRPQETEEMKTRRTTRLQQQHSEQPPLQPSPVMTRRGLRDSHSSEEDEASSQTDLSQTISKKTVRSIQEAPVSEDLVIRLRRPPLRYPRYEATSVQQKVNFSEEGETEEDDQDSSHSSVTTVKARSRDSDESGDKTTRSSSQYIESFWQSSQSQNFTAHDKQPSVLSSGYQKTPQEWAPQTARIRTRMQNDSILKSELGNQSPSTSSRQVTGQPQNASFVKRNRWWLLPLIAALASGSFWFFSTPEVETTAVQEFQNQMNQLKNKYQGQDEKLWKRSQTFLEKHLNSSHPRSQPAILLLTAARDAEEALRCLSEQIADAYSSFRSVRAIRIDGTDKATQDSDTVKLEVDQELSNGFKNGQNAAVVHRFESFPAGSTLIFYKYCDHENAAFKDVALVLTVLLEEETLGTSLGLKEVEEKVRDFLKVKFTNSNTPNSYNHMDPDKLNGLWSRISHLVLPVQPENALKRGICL
Chain of Left-right determination factor 2 (Homo sapiens) (O00292 whole entry, looked up): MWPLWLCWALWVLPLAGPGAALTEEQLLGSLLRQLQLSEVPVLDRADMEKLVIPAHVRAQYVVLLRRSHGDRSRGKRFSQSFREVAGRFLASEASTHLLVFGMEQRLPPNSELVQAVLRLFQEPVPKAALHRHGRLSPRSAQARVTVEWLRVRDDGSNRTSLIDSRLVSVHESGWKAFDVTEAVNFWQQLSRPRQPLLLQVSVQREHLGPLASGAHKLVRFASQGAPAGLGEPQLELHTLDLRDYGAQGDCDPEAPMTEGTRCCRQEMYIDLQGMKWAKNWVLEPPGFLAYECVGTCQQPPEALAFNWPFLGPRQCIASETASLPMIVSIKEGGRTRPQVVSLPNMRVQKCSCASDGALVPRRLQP

For `CC(C)N1CC=CC23O[C@@H]4C=CCCOC(=O)C4[C@H]2C(=O)N(CCCO)[C@@H]3C1=O` (stereo not given in full), the composite z-score in test [1] is 0.0707; in [3] it was -0.539; in [4] it was -0.544; in test [5] it was -0.694; in [6] it was -0.145; in test [7], -0.0769. The composite z-score in test [8] was -0.0546; in test [9] it was 0.263; in test [10], -0.659. Besides, the z-score in [2] was -1.15.
As to `C=C[C@@H](CO)N(Cc1ccc(OC)cc1)S(=O)(=O)c1ccc(Br)cc1`, the composite z-score is 0.19 in test [1]; 0.211 in test [3]; -0.0366 in [4]; -0.213 in [5]; 0.0377 in test [6]; -0.0709 in test [7]. Moreover, the composite z-score was -0.201 in test [8], 0.572 in test [9] and -0.0436 in test [10]. In test [2], the z-score was -1.25.
Turning to `COC(=O)c1c(CC[C@@H](CO)NC(=O)N2CCC[C@H]2Cn2cc(C3(O)CCCCC3)nn2)oc(C(C)=O)c1C(=O)OC`, the composite z-score in test [1] is 1.33; in [3] it was 0.562; in test [4], 0.624; in test [5], -0.712; in test [6], -0.275; in [7], -0.0709. Further, the composite z-score in test [8] is 0.189; in [9], 0.416; in [10] it was 0.966. Besides, the z-score in [2] was -0.172.
`CC1=C2[C@@H](CCc3ccccc3)OB(O)C[C@@H]2[C@@H]2C(=O)N(C)C(=O)[C@@H]2C1`: the composite z-score was 0.135 in test [1]; 0.173 in test [3]; 0.0309 in test [4]; -0.338 in test [5]; -0.0519 in [6]; 0.0469 in test [7]. Besides, the composite z-score in [8] is -0.137; in test [9], 0.284; in [10] it was 0.769. In test [2], this compound showed a z-score of -0.779.
With `COc1cc(NN2C(C(O)c3ccc(N(C)C)cc3)C=CC3C(=O)N(c4ccccc4)C(=O)C32)cc(OC)c1OC` (stereo not given), the composite z-score was 1.36 in test [1]; 0.143 in test [3]; 0.68 in test [4]; 0.0572 in test [5]; 0.112 in test [6]; 0.184 in test [7]. In addition, the composite z-score turned out to be 0.531 in test [8], 0.639 in test [9] and 0.738 in [10]. The same compound returned a z-score in test [2] of -0.99.
Regarding `O=C1O[C@@H](c2ccccc2)[C@@H](c2ccccc2)N2[C@@H](c3ccc(OCCO)cc3)[C@]3(C(=O)Nc4ccc(C#CC5=CCCCC5)cc43)[C@@H](C(=O)NC[C@H](O)c3ccccc3)[C@H]12`, the composite z-score in test [1] was 0.97; in [3], 0.665; in test [4], 1.25; in test [5], 0.7; in [6] it was -0.042; in [7], -0.398. Also, the composite z-score in [8] amounted to 1.74; in test [9], 1.12; in test [10], 0.608. Moreover, the z-score in [2] was -2.54.
For `CC[C@@H]1C=C(C(=O)O)[C@H](c2ccc(C#N)cc2)N1S(=O)(=O)c1ccc(C)cc1`, the composite z-score in [1] is 0.458; in test [3], 0.635; in [4] it was 1.45; in [5], -0.0241; in test [6], 0.0136; in [7], -0.0324. The composite z-score in [8] came out at 0.598; in [9] it was 2.47; in [10], 0.62. The same compound gave a z-score in [2] of -0.651.
For the compound `COc1cc(NN2C(C(O)c3cc(OC)c(OC)c(OC)c3)C=CC3C(=O)N(C)C(=O)C32)cc(OC)c1OC` (stereo not given), the composite z-score is 1.09 in test [1]; -0.229 in test [3]; 1.34 in test [4]; 0.278 in [5]; 0.0599 in [6]; 0.23 in [7]. For the same compound, the composite z-score in test [8] came out at 0.849; in test [9], 0.904; in [10], 1.24. In addition, in test [2], the z-score is -0.336.
As to `NC(=O)[C@@]1(Cc2ccccc2)COC(c2ccc(OCCCO)cc2)=N1`, the composite z-score is 0.404 in test [1]; -0.263 in [3]; 0.435 in [4]; 1.2 in test [5]; -0.0179 in test [6]; 0.46 in test [7]. Further, the figures for the composite z-score in [8], in test [9] and in test [10] were 0.959, 0.381 and -0.0002, respectively. In addition, the z-score in [2] is 1.84.
As for `[N-]=[N+]=Nc1ccccc1[C@H]1OC(c2ccc(OCCCO)cc2)=N[C@@]1(Cc1ccccc1)C(=O)NCCN1CCOCC1`, the composite z-score in test [1] was found to be 0.632; in test [3], 0.331; in test [4] it was 2.07; in [5] it was 0.469; in test [6], 0.248; in test [7], 0.171. In addition, the figures for the composite z-score in test [8], in test [9] and in test [10] were -0.61, 0.998 and 1.8, respectively. In [2], the z-score was -1.85.
For `CC1CC/C=C\[C@H]2OC34C=CCN(c5ccc6ccccc6c5)C(=O)[C@H]3N(CCCO)C(=O)[C@@H]4C2C(=O)O1` (stereo not given in full), the composite z-score in test [1] is -0.499; in test [3], -1.85; in [4], -0.568; in test [5] it was -0.028; in [6], -0.287; in test [7], -0.291. Also, the composite z-score is -0.285 in test [8], -0.406 in test [9] and -0.905 in [10]. This compound also came in with a z-score in [2] of 0.197.
As to `CC(C)[Si](C#C[Si](C(C)C)(C(C)C)C(C)C)(O[C@H](c1ccccc1)c1cn(Cc2ccccc2)nn1)C(C)C`, the composite z-score is 1.06 in test [1]; 0.637 in [3]; 0.192 in test [4]; -0.774 in [5]; -0.0794 in test [6]; -0.0769 in test [7]. Besides, the composite z-score in [8] is 0.256; in test [9] it was 0.352; in [10], 0.717. This compound had a z-score in test [2] of -0.0298.
Regarding `C=CC[C@]1(C(=O)N2CCCCC2)N=C(c2ccc(OCCCO)cc2)O[C@H]1c1ccccc1CN=[N+]=[N-]`, the composite z-score in test [1] was 1.42; in test [3], 0.264; in test [4] it was 1.7; in [5] it was 0.204; in test [6] it was 0.0246; in test [7], -0.138. Besides, the composite z-score in [8] is -0.769; in test [9], 0.447; in [10] it was 0.875. The z-score in test [2] is -2.64.
As for `CCOC(=O)C1=C[C@@H](c2ccccc2)N(S(=O)(=O)c2ccc(C)cc2)[C@H]1c1ccc(OC)cc1`, the composite z-score is 0.796 in test [1]; 0.976 in [3]; 1.6 in test [4]; 0.736 in test [5]; 0.661 in test [6]; 0.926 in test [7]. The composite z-score in test [8] is 1.25; in [9], 0.118; in test [10] it was 1.24. In [2], this compound registered a z-score of -1.92.
For the compound `COc1cc2c(cc1O)C(C1CC1)N(Cc1cccc(OC(F)(F)F)c1)CC2` (stereo not given), the composite z-score is -1.05 in test [1]; -0.116 in test [3]; -1.67 in test [4]; -0.453 in test [5]; -0.062 in test [6]; -0.0793 in test [7]. The composite z-score in test [8] is -0.147; in [9], 0.108; in [10], -0.41. In addition, the z-score in test [2] is -2.75.
With `COc1ccc(C#Cc2ccc3c(c2)[C@]2(C(=O)N3)[C@H](c3ccc(OCCO)cc3)N3[C@H](c4ccccc4)[C@H](c4ccccc4)OC(=O)[C@H]3[C@@H]2C(=O)NC[C@H](O)c2ccccc2)cc1`, the composite z-score was 1.43 in test [1]; 0.428 in [3]; 1.12 in test [4]; -0.126 in [5]; -0.0462 in [6]; -0.0146 in [7]. In addition, the composite z-score in [8] is -0.157; in test [9], 0.64; in test [10], 1.87. The z-score in test [2] was -2.21.
For the compound `COC(=O)[C@@]1(Cc2ccc(OC)cc2)[C@H]2c3cc(C(=O)N4CCCC4)n(CCc4c[nH]c5ccc(OC)cc45)c3C[C@H]2CN1C(=O)c1ccccc1`, the composite z-score in test [1] was found to be 0.113; in [3], 0.221; in test [4], 2.28; in test [5], 1.46; in [6], 0.155; in test [7] it was 0.504. Moreover, the composite z-score in [8] was determined as 1.54; in [9], 2.19; in [10], 1.38. For the same compound, in test [2], the z-score was -1.93.
